Among all 69,000 compounds or so, about 8,600 (12%) showed an effect of 50% or more. Shown is part of a subset that was picked to be rich in strong results.

For the assay, the system named is Plasmodium berghei. Briefly: Screen against P. berghei liver stage (PbLuc), transformed with Luciferase, at 10uM. Particulars: tested at 10 uM. Format: functional, HepG2.
As to `Cc1ccc(C)c(CN2CCOC(c3noc(C)n3)C2)c1` (stereo not drawn), the INHIBITION stood at 8.53%.

With `Cc1ccc(CN2CCOC3(CCN(CC4CCOC4)CC3)C2)cc1` (stereo not drawn), the INHIBITION is 36.7%.

On to `CCc1noc(C2CCCCN2C(=O)c2cc(C)n(C)n2)n1` (stereo not drawn), for which the INHIBITION is on record as 52.4%.

Turning to `CN(Cc1ccccc1)c1cnn(CC2COCCO2)c(=O)c1` (stereo not drawn), the INHIBITION is 28.2%.

Turning to `c1cnc(N2CCc3onc(CN4CCCC4)c3C2)cn1`, the INHIBITION was 37.5%.

On to `CSc1cccc(CN(C)C(=O)Cn2ncc(N3CCCC3)cc2=O)c1`, for which the INHIBITION came to 25.1%.

On to `Cc1noc(C)c1C(=O)N1C[C@@H]2C[C@@H](c3ccncn3)O[C@@H]2C1`, for which the INHIBITION was -10.9%.

Take `Cc1ccc(CN2CCc3ncnc(C4CC4)c3CC2)s1`: the INHIBITION was 34.8%.

As for `Cc1cc(C(=O)NCc2ccc(-c3n[nH]cc3C(=O)N(C)C)cc2)on1`, the INHIBITION is listed as 39.35%.

As for `COCCn1c(-c2cccc(OC)c2)cnc1NC(=O)NC(C)C`, the INHIBITION is recorded as 18.4%.

For `Cn1cc(N2CC3(COCCN(Cc4nccs4)C3)OCC2=O)cn1` (stereo not drawn), the INHIBITION is listed as 56.7%.

In the case of `O=S(=O)(C1CC1)N1C[C@@H]2CN(Cc3cccs3)CCO[C@@H]2C1`, the INHIBITION was found to be 34.3%.

On to `O=C(C1CC(=O)N(c2n[nH]c3cc(Br)ccc23)C1)N1CCCC1` (stereo not drawn), for which the INHIBITION is listed as -19.4%.

As for `Cc1[nH]ccc1C(=O)NC1CCC(N2C(=O)CCC2=O)CC1` (stereo not drawn), the INHIBITION was -86.5%.

For `Cc1occc1CNC(=O)NCCN(C)C1CCCC1`, the INHIBITION was 16.8%.

As to `CCc1nnc(CN(C)Cc2cccc(C(=O)Nc3ccnn3C)c2)o1`, the INHIBITION was determined as 35%.

On to `CCN(CCNC(=O)c1cccnc1OCCOC)C1CC1`, for which the INHIBITION is 34.7%.

In the case of `O=C(CCn1cccn1)NCC(c1cccs1)N1CCCC1` (stereo not drawn), the INHIBITION stood at 66.9%.

In the case of `O=C(c1cnccn1)N1CCCC(Cc2cncc3ccccc23)C1` (stereo not drawn), the INHIBITION was determined as -39.4%.

`O=C(CCNc1ncccn1)Nc1cc(C(F)(F)F)c[nH]c1=O`: the INHIBITION stood at -1.7%.

In the case of `O=C(CC1CCN(c2cccnn2)CC1)NC1CCOCC1`, the INHIBITION is on record as 3.48%.

As for `CC(=O)NC(CC(=O)Nc1ccc(C)cn1)c1ccccc1` (stereo not drawn), the INHIBITION is given as 27.6%.

On to `Cc1cc(C)c(CNC(=O)N(C)Cc2ccc3c(c2)OCO3)c(=O)[nH]1`, for which the INHIBITION was 51.1%.

As for `Cc1cccc(CN2CCC3(CCCN(C(=O)c4ccsc4)C3)C2=O)n1` (stereo not drawn), the INHIBITION is 12.6%.

`Cn1cc(C2CCCN2C(=O)c2cnc(-c3ccccn3)s2)cn1` (stereo not drawn): the INHIBITION was determined as -59.7%.

On to `CS(=O)(=O)NCC1OCCc2cn(CC3CC3)nc21` (stereo not drawn), for which the INHIBITION was 44.2%.

For the compound `O=C(CS(=O)(=O)Cc1ccc(F)cc1)NC1CCCCNC1=O` (stereo not drawn), the INHIBITION is given as -90.9%.

`O=c1[nH][nH]cc1-c1ccnc(NCCN2CCCC2)n1`: the INHIBITION came to 25.3%.

For `Cn1c(CN2CCN(CC3CCCO3)CC2)nc2ccccc21` (stereo not drawn), the INHIBITION is reported as 27.6%.

Consider `O=C1C[C@H]2[C@H](CCN2C(=O)c2ccno2)N1CC1CC1`, for which the INHIBITION turned out to be 41.4%.

For `Cc1nc(COC[C@H]2CCC[C@]23CN(CC2CC2)CCO3)cs1`, the INHIBITION was 54.4%.

For `CS(=O)(=O)N1CCOCC2(CCN(C(=O)c3ccco3)CC2)C1`, the INHIBITION was 27.6%.

For the compound `CN1CCN(Cc2nnc(C3CCN(C(CO)CO)CC3)n2C)CC1`, the INHIBITION was determined as 62.9%.

With `CC(C)c1noc(C(C)N2CCN(Cc3nnc(C4CC4)o3)CC2)n1` (stereo not drawn), the INHIBITION was 0.914%.

As for `CN(C)Cc1n[nH]c2c1CCN(Cc1cccs1)C2`, the INHIBITION worked out at 34.6%.

Take `O=C(CNc1cc(-c2ccccc2)nc2ccnn12)NC1CC1`: the INHIBITION is recorded as -35%.

With `Cc1nn(C)c(C)c1C1CCCN1Cc1nc(N)c2ccccc2n1` (stereo not drawn), the INHIBITION was 23.4%.

With `N#CCCCn1cnc2c(F)cc(Br)cc2c1=O`, the INHIBITION is 46.4%.

As to `COC(=O)CCSc1nncn1-c1ccc(OC)nc1`, the INHIBITION was determined as 22.6%.

For the compound `Cn1cc(CN2CCC(CCC(=O)Nc3ccccc3Cl)CC2)cn1`, the INHIBITION stood at 34%.

On to `c1ccc(-c2nc(CCNCc3ccccn3)co2)cc1`, for which the INHIBITION is 34.4%.

Take `Cc1ccc(N2CCCC(c3[nH]ncc3-c3ccccc3)C2)nn1` (stereo not drawn): the INHIBITION worked out at 56.2%.

In the case of `Cc1cccnc1NC(=O)C1CSc2ncc(C)c(=O)n2C1` (stereo not drawn), the INHIBITION was -4.99%.

As to `CN(C)C(=O)c1ccc2ccc(N3CCN(CC4CC4)CC3)n2c1`, the INHIBITION stood at 38.3%.

In the case of `Cc1cc(C)nc(C2CCCN2S(=O)(=O)N2CCOCC2)n1` (stereo not drawn), the INHIBITION was 43.4%.

Consider `c1cc(-c2cnccn2)cc(-c2ccn(CCN3CCCC3)n2)c1`, for which the INHIBITION is reported as 55.1%.

As to `Fc1cccc(N2CCCC3(CN(Cc4ccncc4)CCO3)C2)c1` (stereo not drawn), the INHIBITION came out at 81.3%.

For `CCN1CCC(CC(=O)N2CCN(c3ccccc3OC)CC2C)CC1` (stereo not drawn), the INHIBITION was found to be 21.2%.

On to `O=S(=O)(c1cccs1)N1CCCC2(COCCN(c3cccnc3)C2)C1` (stereo not drawn), for which the INHIBITION stood at 82.3%.

For the compound `COc1ccc(OC2CCN(C(=O)[C@@H](N)Cc3c[nH]cn3)CC2)cc1`, the INHIBITION is on record as 23.3%.

In the case of `Cc1nc(SC2CCN(c3sccc3C#N)C2=O)oc1C` (stereo not drawn), the INHIBITION is on record as 51.5%.

Turning to `CC(C)N1CCCC(C(=O)N2CCN(c3cccc(C(=O)O)c3)CC2)C1` (stereo not drawn), the INHIBITION came out at 21.2%.

Consider `CCCC(=O)N1CCC(c2cc[nH]n2)C1` (stereo not drawn), for which the INHIBITION amounted to 17.4%.

The values above are taken from ChEMBL document CHEMBL4513216, “Probing the Open Global Health Chemical Diversity Library for Multistage-Active Starting Points for Next-Generation Antimalarials” (ACS Infect Dis, 2020).
